In PubChem BioAssay (NCATS):
Inconclusive results are not listed. Activity calls are given as the source filed them. The call rests on the fitted dose curve; in most records, active means well fitted curve in the direction sought with a large enough effect; inconclusive means small, poorly fitted or top-dose-only effect, or another doubt; inactive means no such curve, though single readings can be large; an effect the other way counts as inactive or inconclusive.

What was measured:
[1] = S16 Schwann cell viability assay (CellTiter-Glo assay) (AID 624031);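 further: native untransfected S16 rat Schwann cells; cellular ATP luminescence as a viability measure; nearly all actives have a fitted effect of over 70% in size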
Method in brief: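 Concentration-effect curves come from CellTiter-Glo luminescence of S16 rat Schwann cells after 24 h compound exposure. Each reading was normalized to DMSO wells (0%) and wells without cells, and curves were ranked by r2 and response magnitude.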

ATS189 = experiment: qHTS profiling for inhibitors of Plasmodium falciparum proliferation (AID 504749); further: nearly all actives have a fitted effect of over 60% in size; details: P. falciparum in erythrocytes, SYBR Green DNA, 72 h; series mostly up to 28.7 µM
Method in brief: (§1)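 Parasite proliferation within erythrocytes, 72 h exposure. Endpoint: SYBR Green I fluorescence after overnight lysis at room temperature. Controls: 0.29 uM artemisinin, DMSO.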

CP194 = experiment: as above; details: P. falciparum in erythrocytes, SYBR Green DNA, 72 h; series mostly up to 28.7 µM
Method in brief: as §1

CP201 = experiment: as above; details: P. falciparum in erythrocytes, SYBR Green DNA, 72 h; series mostly up to 28.7 µM
Method in brief: as §1

CP203 = experiment: as above; details: P. falciparum in erythrocytes, SYBR Green DNA, 72 h; series mostly up to 28.7 µM
Method in brief: as §1

CP217 = experiment: as above; details: P. falciparum in erythrocytes, SYBR Green DNA, 72 h; series mostly up to 28.7 µM
Method in brief: as §1

CP237 = experiment: as above; details: P. falciparum in erythrocytes, SYBR Green DNA, 72 h; series mostly up to 28.7 µM
Method in brief: as §1

CP252 = experiment: as above; details: P. falciparum in erythrocytes, SYBR Green DNA, 72 h; series mostly up to 28.7 µM
Method in brief: as §1

CP265 = experiment: as above; details: P. falciparum in erythrocytes, SYBR Green DNA, 72 h; series mostly up to 28.7 µM
Method in brief: as §1

CP268 = experiment: as above; details: P. falciparum in erythrocytes, SYBR Green DNA, 72 h; series mostly up to 28.7 µM
Method in brief: as §1

CP291 = experiment: as above; details: P. falciparum in erythrocytes, SYBR Green DNA, 72 h; series mostly up to 28.7 µM
Method in brief: as §1

CP305 = experiment: as above; details: P. falciparum in erythrocytes, SYBR Green DNA, 72 h; series mostly up to 28.7 µM
Method in brief: as §1

CP325 = experiment: as above; details: P. falciparum in erythrocytes, SYBR Green DNA, 72 h; series mostly up to 28.7 µM
Method in brief: as §1

DIV30 = experiment: as above; details: P. falciparum in erythrocytes, SYBR Green DNA, 72 h; series mostly up to 28.7 µM
Method in brief: as §1

HB3 = experiment: as above; details: P. falciparum in erythrocytes, SYBR Green DNA, 72 h; series mostly up to 28.7 µM
Method in brief: as §1

PC15 = experiment: as above; details: P. falciparum in erythrocytes, SYBR Green DNA, 72 h; series mostly up to 28.7 µM
Method in brief: as §1

TAB109 = experiment: as above; details: P. falciparum in erythrocytes, SYBR Green DNA, 72 h; series mostly up to 28.7 µM
Method in brief: as §1

AS120 = experiment: as above; details: P. falciparum in erythrocytes, SYBR Green DNA, 72 h; series mostly up to 28.7 µM
Method in brief: as §1

CP215 = experiment: as above; details: P. falciparum in erythrocytes, SYBR Green DNA, 72 h; series mostly up to 28.7 µM
Method in brief: as §1

SC27B = experiment: as above; details: P. falciparum in erythrocytes, SYBR Green DNA, 72 h; series mostly up to 28.7 µM
Method in brief: as §1

Measured: Potency

N#C/C(=C1/SCC(c2ccccc2Cl)S1)n1ccnc1 (centres undefined)
not listed: AS120 | CP215 | SC27B
inactive: all other assays above

NC(CSSCC(N)C(=O)O)C(=O)O (centres undefined)
inactive: all assays above

Nc1nc(/C(=C/CC(=O)O)C(=O)NC2C(=O)N3C(C(=O)O)=CCSC23)cs1 (centres undefined)
not listed: CP203 | HB3
inactive: all other assays above

Cn1cc(C(=O)[C@@H]2CCc3[nH]cnc3C2)c2ccccc21
not listed: [1]
inactive: all other assays above

C[C@]12CC[C@@H]3c4ccc(O)cc4CC[C@H]3[C@@H]1CCC2OC(=O)CCC1CCCC1 (some centres undefined)
not listed: [1] | CP237 | PC15
inactive: all other assays above

C=C1NC(=O)c2cc(CN(C)c3ccc(C(=O)N[C@@H](CCC(=O)O)C(=O)O)s3)ccc2N1
not listed: CP237 | CP291
inactive: all other assays above

C[C@@H](O)[C@@H]1C(=O)N2C(C(=O)O)=C([C@H]3CCCO3)S[C@H]12
not listed: CP201
inactive: all other assays above

CC1OC(OC2C(O)CC(OC3C(O)CC(OC4CCC5(C)C(CCC6C5CCC5(C)C(C7=CC(=O)OC7)CCC65O)C4)OC3C)OC2C)CC(O)C1O (centres undefined)
not listed: CP194 | CP237 | HB3 | PC15
inactive: all other assays above

CCC(C)C(N)C(=O)O (centres undefined)
inactive: all assays above
